High-throughput results deposited in PubChem by National Center for Advancing Translational Sciences (NCATS).
The list is not random: actives were taken first. Their share in the collection is about 4.3%.
SW480 rereplic: A quantitative high throughput screen for small molecules that induce DNA re-replication in SW480 colon adenocarcinoma cells | actives 1.8% (n = 340,000) | AID 624297, 2012 | SW480 DNA re-replication, Hoechst DNA content imaging, 48 h | Potency, µM (series often up to 46.1 µM), usual class: activators; also: nearly all actives have a fitted effect of over 55% in size
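Readout is total intensity of Hoechst-stained nuclei, excited at 405 nm and collected at 500-530 nm. Compound treatment lasted 48 hr at 37 C in 5% CO2 before staining.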
uPA generation: qHTS for Inhibitors of Cell Surface uPA Generation; cell surface uPA generation assay, qHTS; Potency, µM (series often up to 38.3 µM), hits mostly inhibitors; actives 0.31% (n = 330,000); AID 540303, 2011; active = well fitted inhibition curve with a large enough effect; inconclusive = small, poorly fitted or top-dose-only effect; inactive = no such curve, though single readings can be large or run the other way; tested in mouse RAW 264.7 cells; also: nearly all actives have a fitted effect of over 55% in size
MCF10A rereplic: A quantitative high throughput screen for small molecules that induce DNA re-replication in MCF 10a normal breast cells; actives 2.9% (n = 350,000); Potency, µM (series often up to 46.1 µM), usual class: activators; MCF 10A DNA re-replication, Hoechst nuclear intensity, 48 h; also: nearly all actives have a fitted effect of over 50% in size
Giardia kill: Small Molecules that selectively kill Giardia lamblia: qHTS | Giardia lamblia trophozoite viability | activity change, % at 7.66 µM, hits read low | actives 0.15% (n = 340,000) | AID 540267, 2011; in the data active = activity change below about -80%; inconclusive = between about -30% and that limit;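 also: parasites exposed to compound for two days anaerobically before the ATP read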
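Luminescent ATP signal served as the viability read-out, measured 15-30 min after adding ATP detection reagent to trophozoites that had been incubated with compounds for 48 hrs at 37 deg C anaerobically at 100 cells/well.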
Numbers stand for hits; – = inactive; ? = inconclusive; · = no result given; ! = a repeat was not active; [ ] = dose if it differs, or a comment. Unless noted, calls follow the shape of the dose curve; as a rule, active = well fitted activation curve with a large enough effect; inconclusive = small, poorly fitted or top-dose-only effect; inactive = no such curve, though single readings can be large or run the other way.

SMILES	SW480 rereplic	uPA generation	MCF10A rereplic	Giardia kill
CC(CC(=O)Nc1ccc(C(N)=O)cc1)c1ccccc1 (centres undefined)	–	–	–	–
Nc1nonc1-c1nc2ccccc2n1CC(=O)NC1CCCC1	–	–	–	–
CCc1nc(SCC(=O)Nc2cc(C)ccc2OC)c2c(C)c(C)sc2n1	–	–	–	–
O=C(CCC1CCCN(C(=O)c2cc3ccccc3o2)C1)NCc1ccc(F)c(F)c1 (centres undefined)	–	–	–	–
O=C1CC(NS(=O)(=O)c2cc(F)ccc2F)CN1c1ccc2c(c1)OCCO2 (centres undefined)	–	–	–	–
COc1ccccc1/C=C/C1(C(=O)NC2CCCC2)CC(=O)N1c1ccc(C)cc1 (centres undefined)	?	–	18µM	–
N#CC1=C(N)Oc2cc(O)ccc2C1c1cccnc1 (centres undefined)	–	–	–	–
C[C@@]12C(=O)Nc3ccc(Cl)cc3C(=O)N1[C@H]1c3cc(Br)ccc3OC[C@@H]1[C@@H]2c1ccccc1	16µM	–	–	–
COc1ccc(-c2cc(C(=O)N(C)Cc3nc4ccccc4c(=O)[nH]3)c3ccccc3n2)cc1OC	–	–	–	–
CCOC(=O)/C=c1\s/c(=C\c2c(OC)ccc3ccccc23)c(=O)n1CC(=O)NCC1CCCO1 (centres undefined)	5.8µM	·	1.16µM	–
O=C(COc1cccc(-n2cnnn2)c1)Nc1ccc([N+](=O)[O-])cc1	–	–	–	–
O=C(NCCN1C(=O)S/C(=C\c2ccc(Cl)c(Cl)c2)C1=O)c1ccc2c(c1)C(=O)N(Cc1ccncc1)C2=O	–	–	16µM	–
CC(NC(=O)C12CC3CC(CC(C3)C1)C2)C(=O)NN=Cc1ccc([N+](=O)[O-])o1 (centres undefined)	?	–	?	-93
O=S(=O)(c1ccc(Cl)cc1)N1CCN(c2nc(-c3ccccc3)nc3ccccc23)CC1	·	·	·	–
O=S(=O)(/C(=C/c1ccc(C(F)(F)F)cc1)c1nc2ccccc2[nH]1)c1ccccc1	?	–	?	–
O=[N+]([O-])c1nc2ccccc2[nH]1	–	–	–	–
CC(C)=Nc1ccccc1C1COC(=O)C1=N (centres undefined)	0.52µM	–	–	–
CC(C)C(=O)OC/C(O)=C(\C#N)c1nc2ccccc2[nH]1	–	–	–	–
CSc1cccc(NC(=O)C(=O)NCc2ccccc2)c1	–	–	–	–
COc1cc(C#Cc2c(C=O)n(C)c3ccccc23)cc(OC)c1	8.2µM	–	5.8µM	–
CCN(CCCNC(=O)Cn1ncc2c([nH]c3ccc(C)cc32)c1=O)c1ccccc1	–	–	–	?
FC(F)(F)c1cc(NC2CCCCC2)ccn1	?	–	–	–
Cc1ccc(S(=O)(=O)N2CCC(=O)N(C(COCc3ccc(C(F)(F)F)cc3)Cc3ccccc3)CC2)cc1 (centres undefined)	–	–	3.7µM	–
COc1cc(C2C3=C(CC(C)(C)CC3=O)OC3=C2C(=O)CC(C)(C)C3)cc([N+](=O)[O-])c1O	–	–	–	–
CCc1cc(Cn2nc(-c3ccccc3)cc2C(=O)NCC2CC2)on1	–	–	0.15µM	–
SMILES	SW480 rereplic	uPA generation	MCF10A rereplic	Giardia kill
COc1ccc(-n2c(CCC(=O)O)ccc2-c2ccccc2)cc1	–	–	–	–
COc1ccc2nc(C)cc(Nc3ccc(C)cc3)c2c1	–	–	?	–
S=C(NCCCN(Cc1ccc(Cl)cc1)c1ccc(Br)cn1)NCc1ccc2nc[nH]c2c1	·	·	·	–
O=C(Cn1cnc([N+](=O)[O-])n1)N/N=C/c1ccc(O)cc1O	12µM	–	–	–
COc1cc(CCC(=O)OCC(=O)Nc2sccc2C(N)=O)cc(OC)c1OC	16.4µM	–	–	–
O=C1NN(c2ccc(F)c(Cl)c2)C(=O)/C1=C\c1cccc(OC(=O)c2cccs2)c1	–	–	15µM	–
COc1cc(/C=N/NC(=O)c2cc(C3CC3)[nH]n2)ccc1O	–	?	–	–
Fc1cccc(-c2nnn3c2nc(Cl)c2ccccc23)c1	5.8µM	–	2.59µM	–
COCCn1c(C)cc(/C=C2/SC(=O)N(C(C)C(=O)OC)C2=O)c1C (centres undefined)	–	11µM	–	?
CC(=O)c1ccc2noc(-c3ccccc3)c2c1	–	–	–	–
C#CCOc1c(Cl)cc(C2C3=C(CCCC3=O)N(CC(=O)O)C3=C2C(=O)CCC3)cc1OC	–[1.84 µM]	–	21µM	–
COc1cc(OC)cc(-c2c(-c3cccs3)c3cc(-c4ccc(C(N)=O)cc4)ccc3n2C)c1	?	–	16µM	–
COc1cccc(C2CNC3(CCCC(C)C3)c3[nH]c4ccccc4c32)c1OC (centres undefined)	–	–	18µM	–
Cc1ccc(NCc2cc3cc4c(cc3n(CC(=O)Nc3ccc(C)cc3)c2=O)OCCO4)cc1	·	·	·	–
CC(C)(C)CCN1CCC(CN2CCNC(=O)C2=O)CC1	–	–	–	–
O=S(c1ccccc1O)S(=O)c1ccccc1O (centres undefined)	?	–	?	–
O=C(CSc1nc2ccccc2nc1N1CCCCC1)N1CCN(c2ccccc2)CC1	–	–	4.1µM	–
Cc1cccc(NC(=O)C2CCN(S(=O)(=O)c3cccc4nsnc34)CC2)c1	–	–	–	–
CC/C(=C(\c1ccccc1)c1ccc(OCCN(C)C)cc1)c1ccccc1	1.3µM!	–	?	–
Cc1cc(C)n(-c2nc(NC(C)C)nc(NC(C)(C)C)n2)n1	·	·	·	–
O=C(CSc1nnc(-c2c[nH]c3ccccc23)n1CC1CCCO1)Nc1ccc2c(c1)OCCO2 (centres undefined)	–	–	29µM	–
O=c1[nH]nnc2c1cnn2-c1ccccc1	–	–	–	–
NS(=O)(=O)c1ccc(CCNC(=O)c2ccc[nH]c2=S)cc1	–	–	–	–
Cc1ccc(C(=O)C(OC(=O)CNC(=O)COc2ccccc2C)c2ccccc2)cc1 (centres undefined)	·	·	·	–
Cn1c2c(c3cnc4cc(Cl)ccc4c31)CN(Cc1ccc(Cl)cc1)CC2	·	·	·	–
SMILES	SW480 rereplic	uPA generation	MCF10A rereplic	Giardia kill
Cc1ccc2c(c1)N(C(=O)CCC(=O)Nc1ccccc1Cl)CC(C)O2 (centres undefined)	–	–	–	–
Cc1cc(C(=O)N/N=C/c2c(C)nn(-c3ccccc3)c2C)n[nH]1	–	–	–	–
CC[C@]1(C(=O)OC)[C@H]2C(=O)N(Cc3ccccc3)C(=O)[C@H]2[C@H]2CN(C)C(=NC)N21	–	–	–	–
COC(=O)c1ccc(C2C(C#N)=C(N)Oc3cc(N)ccc32)cc1 (centres undefined)	–	–	–	–
C/C(=N\NC(=O)c1ccc(N2CCCC2=O)cc1)c1ccc(O)cc1O	9.2µM	?	–	–
O=C(N/N=C/c1ccc(N2CCCCC2)o1)c1ccccc1	?	–	23µM	–
Cn1c(-c2cc3ccc(OC(=O)C(C)(C)C)cc3oc2=O)nc2ccccc21	?	–	–	–
CNC(=O)NC(=O)CSc1cccc(C(F)(F)F)c1	–	–	20.6µM	–
Cc1cccc(N2CCN(C(=O)c3cccc(N4CCCC4=O)c3)C(C)C2)c1 (centres undefined)	?	?	1.5µM	–
Cc1cc(/C=C(\C#N)C(=O)N2CCCCC2)cc(C)c1O	?	–	?	–
C=CCn1c(SC(F)F)nc2scc(-c3ccco3)c2c1=O	–	–	2.91µM	–
CCC(C)Oc1ccccc1C1CC(=O)NC2=C1C(=O)CCC2 (centres undefined)	18.4µM	–	?	–
CC(=O)Nc1ccc(SCC(=O)NNC(=O)CN(C)S(=O)(=O)c2ccc(C)cc2)cc1	5.17µM	–	–	–
